# An excerpt weighted towards active compounds, which were near 9% of everything screened.
# HP1b chromo inh: HP1-beta chromodomain-methylated histone interaction inhibition | Potency, µM (doses to about 114 µM), inactives show top-dose activity change, negative = inhibition, actives largely listed as inhibitors | P83916 | AID 540317 | 390,000 compounds, 0.56% hits | AlphaScreen HP1-beta / biotin-H3K9me3 peptide binding; note: nearly all actives have a fitted effect of over 70% in size
# Target sequence (P83916 whole entry, looked up): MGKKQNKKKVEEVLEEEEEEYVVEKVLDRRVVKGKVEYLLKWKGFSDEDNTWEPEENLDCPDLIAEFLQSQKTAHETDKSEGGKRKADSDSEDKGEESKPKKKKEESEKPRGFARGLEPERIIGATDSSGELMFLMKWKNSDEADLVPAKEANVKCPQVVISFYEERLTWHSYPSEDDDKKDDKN
#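 HP1-beta protein (50 nM final) preincubated 30 min at room temperature with biotinylated H3(1-18)K9me3 peptide (50 nM) in PBS pH 7.4, 0.01% Tween-20, then compound added for 30 min. AlphaScreen streptavidin donor/nickel chelate acceptor beads (10 ug/mL final), 30 min dark, luminescence read.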
# BAZ2B block: inhibitors of human BAZ2B bromodomain; AlphaScreen BAZ2B-H3K14Ac peptide displacement; AID 504333; Q9UIF8; Potency, µM (top dose mostly 114 µM), for the others: top-dose activity change, negative = inhibition, hits mostly inhibitors; 360,000 compounds, 4.4% hits; note: % is set by controls: 0 for no effect and ±100 for the full control effect; nearly all actives have a fitted effect of over 60% in size
#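 Complex of BAZ2B and biotin-H3K14Ac (50 nM apiece) forms over 30 min at RT, then faces library compounds up to 110 uM for another 30 min; AlphaScreen beads added, 20 min dark incubation, luminescence read.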
# ALOX12 inh: blocks human arachidonate 12S-lipoxygenase; purified 12hLO, xylenol orange hydroperoxide absorbance; Potency, µM (doses to about 108 µM), for the others: at the highest dose activity change, negative = inhibition, hits mostly inhibitors; 580,000 compounds, 1.1% hits; note: % is set by controls: 0 for no effect and ±100 for the full control effect
#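 Purified human 12hLO at 150 nM in 25 mM Hepes, 0.01% Triton X-100, pH 7.0, preincubated 15 min at room temperature with compound. Reaction started with 40 uM arachidonic acid, 30 min at room temperature. Hydroperoxide measured by Fe-xylenol orange, 573/405 nm absorbance ratio.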
# JMJD2A Tudor: blocks the human JMJD2A Tudor domain. O75164. 390,000 compounds, 4.4% hits. Potency, µM (doses to about 114 µM), without a hit: at the top dose activity change, negative = inhibition, actives largely listed as inhibitors. AlphaScreen JMJD2A-Tudor / H3K4me3 peptide binding; note: % is set by controls: 0 for no effect and ±100 for the full control effect; nearly all actives have a fitted effect of over 50% in size
# G9a block: G9a (human) methyltransferase inhibition | Q96KQ7 | G9a H3K9 monomethylation, AlphaScreen, 2 h | Potency, µM (titrated, usually from 102 µM), inactives show at the highest dose activity, negative = inhibition, most hits filed as inhibitors | 350,000 compounds, 8.8% hits | AID 504332; note: % is set by controls: 0 for no effect and ±100 for the full control effect; nearly all actives have a fitted effect of over 75% in size
# Target sequence (Q96KQ7 913-1193 limits assumed): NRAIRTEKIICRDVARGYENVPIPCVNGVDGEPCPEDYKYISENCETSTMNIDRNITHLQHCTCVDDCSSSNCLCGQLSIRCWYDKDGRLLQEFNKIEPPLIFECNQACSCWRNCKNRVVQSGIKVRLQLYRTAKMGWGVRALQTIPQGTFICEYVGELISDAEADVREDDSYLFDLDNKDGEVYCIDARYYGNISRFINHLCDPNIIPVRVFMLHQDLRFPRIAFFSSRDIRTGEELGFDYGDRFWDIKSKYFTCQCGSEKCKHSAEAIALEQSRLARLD
#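 Readings reflect AlphaScreen signal from monomethyl-H3K9 antibody detection. HMT at 20 nM; substrate b-H3K9 500 nM; cofactor SAM 20 uM; 2 h RT reaction; compounds tested as titrations in qHTS with 15 min preincubation.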
# PLK1 PBD inh: PLK1 (human) polo-box domain binding inhibition. P53350. Plk1 PBD binding of FITC phosphopeptide, fluorescence polarization. Potency, µM, without a hit: max response, negative = inhibition, most hits filed as inhibitors. 360,000 compounds, 2.8% hits; note: series mostly up to about 57 µM; % is set by controls: 0 for no effect and ±100 for the full control effect; nearly all actives have a fitted effect of over 65% in size
# Starred values were filed as active, the others as inactive; i = inactive; ? = inconclusive; · = no result shown; ! = not active in a repeat; [ ] = dose if it differs, or a comment. Calls come from the whole dose curve; as a rule, active = well fitted curve in the direction sought with a large enough effect; inconclusive = small, poorly fitted or top-dose-only effect, or another doubt; inactive = no such curve, though single readings can be large; an effect the other way counts as inactive or inconclusive. Potency is the fitted concentration of half-maximal effect.
SMILES,HP1b chromo inh,BAZ2B block,ALOX12 inh,JMJD2A Tudor,G9a block,PLK1 PBD inh
O=C(Nc1cccc(C(F)(F)F)c1)c1cccc(NS(=O)(=O)c2ccc(Br)c(C(=O)O)c2)c1,17%,-13%,0%,-16%,?,2%
CCCC(=O)N(c1ccccc1)C1C=CS(=O)(=O)C1 (stereo unspecified),25%,1%,1%,-20%,?,-12%
COc1ccc(CCC(=O)Nc2ccc(C)c(S(=O)(=O)N(C)C)c2)cc1OC,24%,6%,12%,-16%,8%[59 µM],-4%
CSc1nsc(SCC(=O)Nc2ccc(Cl)c(C(=O)O)c2)n1,5%,-12%,-18%,-4%,50µM*,-17%
COc1ccc(OCC(=O)N/N=C/c2cccn2-c2cccc(C(=O)O)c2)cc1,?,79µM*,?,45µM*,35µM*,-19%
Cc1sc2nc(CN3CCN(c4ccc(O)cc4)CC3)[nH]c(=O)c2c1C,?,?,?,?,·,-1%
COC(=O)[C@]12C[C@H](CC(=O)N3CCC(c4ccccc4)CC3)C(=O)N(Cc3ccccc3)C1=C[C@H](C(C)C)O[C@@H]2C1CC1,·,·,-4%,·,·,·
COCCNC(C(=O)Nc1cc(Cl)cc(Cl)c1)c1ccccc1 (stereo unspecified),50%,-7%,1%,11%,7%[59 µM],1%
COc1ccc(NC(=O)c2ccco2)cc1NC(=O)COc1ccc(Cl)c(C)c1,32%,3%,-22%,-2%,12%[59 µM],·
Cn1ncc(N=Cc2c(O)ccc3ccccc23)c1C(=O)Nc1cccc(Cl)c1,-8%,50µM*,-15%,?,7.9µM*,-14%
CCN(CC)CCN(Cc1cc2ccc(C)c(C)c2[nH]c1=O)C(=S)NCc1ccco1,?,?,?,?,50µM*,-5%
O=C(CSc1cccc[n+]1[O-])c1cc2ccccc2o1,36%,?,·,-35%,?,27µM*
CC(C)C(=O)N(c1ccc2oc(=O)sc2c1)S(=O)(=O)c1cccs1,27%,-36%,?,-26%,35µM*,-30%
Cc1nc(SCC(=O)N2CCN(C(=O)c3cccs3)CC2)c2c(C)c(C)sc2n1,39%,-24%,-6%,-19%,18µM*,-18%
CC1=NCCN1S(=O)(=O)c1cc([N+](=O)[O-])ccc1Cl,-16%,-14%,-8%,-1%,45µM*,-13%
C/C(=N\Nc1ccc(Cl)c(C(=O)O)c1)c1ccc[nH]1,11%,?,-10%,?,25µM*,-7%
CCOc1nc(SC(C(C)=O)C(=O)Nc2ccccc2)nc(N(C)C)n1 (stereo unspecified),39%,-25%,86%,79µM*,13µM*,?
CCOc1ccc(Nc2c(S(=O)(=O)c3ccc(C)cc3)cnc3ccc(OC)cc23)cc1,6%,-15%,2%,?,-46%[59 µM],·
CC(=NO)C1CCC2C3CCC4=CC(=NO)CCC4(C)C3C(=O)CC12C (stereo unspecified),38%,·,-6%,-6%,·,6%
CC(C)(C)n1cnc2cc(NCc3ccccc3O)ccc21,-12%,?,i,-35%,-7%,-9%
Cc1cccc(N/N=C2/COC(C)(C)CC2=O)c1,9%,?,?,-27%,79µM*,0%
COC(=O)c1cc(OC)c(OC)cc1NC(=S)Nc1cccc(Cl)c1,16%,-7%,122%,2%,8%,-26%
CC(=O)Nc1ccc(SC[C@H](CC(C)C)N2CCN(CCc3ccccc3)CCC2=O)cc1,26%,-12%,1%,-33%,-5%[12.7 µM],19µM*
COc1ccc(NC(=S)NCc2cccn2C)cc1,-21%,35µM*,-3%,-31%,50µM*,?
Cc1ccc(/C=C2/NC(=O)N(c3ccccc3)C2=O)o1,10%,56µM*,-18%,-31%,36%[0.501 µM],-9%
SMILES,HP1b chromo inh,BAZ2B block,ALOX12 inh,JMJD2A Tudor,G9a block,PLK1 PBD inh
O=C(NNc1ccccc1F)c1cccs1,58%,·,·,-10%,·,·
Cc1c(C(=O)N(Cc2ccc(N(C)C)cc2)Cc2ccco2)oc2cc(Br)ccc12,?,?,-23%,18µM*,?,·
COc1cc(C(=O)NCc2nnc(SCC(=O)Nc3cccc(C)c3)o2)cc(OC)c1OC,35%,2%,-17%,6%,11%,2%
CCCCCCNC(=O)c1ncn[nH]1,17%,?,?,2%,28%,1%
O=C(Cn1nc(C(F)F)cc1C(F)F)NNC(=S)Nc1ccc(F)cc1,14%,10%,13%,-10%,?,-9%
CN(C)CCCc1cc(C(=O)Nc2ccc(-c3ccncc3)cc2)ccc1O,·,·,?,·,25µM*!,·
CCOC(=O)c1ccc(N2C(=O)CC(N(C)CCc3ccc(OC)c(OC)c3)C2=O)cc1 (stereo unspecified),40%,-1%,?,-7%,14µM*,1%
O=C(Nc1cc(S(=O)(=O)Nc2ccc(Cl)cc2)ccc1N1CCCCC1)c1ccc(F)cc1,?,0%,?,?,10µM*,12µM*
N#CC1=C(SCC(N)=O)NC(=O)CC1c1ccccc1Cl (stereo unspecified),16%,11%,11%[57.4 µM],-26%,-19%,-12%
Cc1ccsc1C(=O)c1sccc1C,45%,23%,-1%,24%,49%[59 µM],-6%
COc1cccc(-n2c(-c3ccc(C)cc3)cc3c2CC(C)(C)CC3=O)c1,10%,11µM*,-18%,?,?,·
COC(=O)c1ccc(NC(=O)COc2ccc3c(c2)OCCO3)cc1,·,·,-18%,·,·,·
Cc1ccccc1-c1cc(C(=O)Nc2sc(C)c(C)c2C(N)=O)c2ccccc2n1,?,?,?,?,?,27µM*
O=CNn1cnc2c(oc3nc(-c4ccccc4)cc(-c4ccco4)c32)c1=O,?,-37%,-5%,?,50µM*,?
CCN1CCc2c(sc(NC(=O)c3ccc(S(=O)(=O)N(CC)c4ccccc4)cc3)c2C(N)=O)C1,-7%,-25%,?,-27%,?,-4%
S=C(NCc1ccco1)NCc1ccco1,35µM*,·,32µM*,56µM*,·,6µM*

# Assay outcomes (PubChem BioAssay)
